This passage reports outcome and AC50 results from PubChem BioAssay (EPA / NIEHS).

Active and inactive are the calls of the source. The calls were made as follows: active = hit-call score of the fitted dose curve at least 0.9, where 1 is the maximum; inactive = score below 0.9.

The test is described as follows: ATG_MRE_CIS: Attagene CIS-FACTORIAL HepG2 Assay for human Metal Responsive Element (MRE) (AID 2282954). Particulars: HepG2 MRE cis-reporter transcription, Attagene multiplex; actives raise or lower the signal. The protocol: ATG_CIS is a cell-based, multiplexed-readout assay that uses HepG2, a human liver cell line, with measurements taken at 24 hours after chemical dosing in a 24-well plate.ATG_MRE_CIS is one of 52 assay component(s) measured or calculated from the ATG_CIS assay. It is designed to make measurements of mRNA induction, a form of inducible reporter, as detected with fluorescence intensity signals by Reverse transcription polymerase chain reaction (RT-PCR) and Capillary electrophoresis technology.Data from the assay component ATG_MRE_CIS was analyzed into 1 assay endpoint. This assay endpoint, ATG_MRE_CIS, was analyzed with bidirectional fitting relative to DMSO as the negative control and baseline of activity. Using a type of inducible reporter, measures of mRNA for gain or loss-of-signal activity can be used to understand the reporter gene at the transcription factor-level as they relate to the gene MTF1. Furthermore, this assay endpoint can be referred to as a primary readout, because this assay has produced multiple assay endpoints where this one serves a reporter gene function. To generalize the intended target to other relatable targets, this assay endpoint is annotated to the dna binding intended target family, where the subfamily is zinc finger.
Human liver HepG2 cells are transiently transfected with multiple reporter transcription units (MRTUs) in 6-well plates using FuGene 6 reagent (Roche; 3 ml FuGene/1 mg DNA). The MRTU constructs are regulated by a cis-regulating element (promoter). […] A major difference between the CIS and TRANS system is that in CIS activities of endogenous TFs are measured, whereas the TRANS assay evaluates changes in activities of exogenous, chimeric NR-Gal4 proteins. […] At the end of 24 hour incubation, total RNA was isolated using TriZol reagent (Invitrogen). The isolated RNA is then reverse-transcribed using oligo(dT) primer and Mo-MLV reverse transcriptase (Invitrogen) with DNAse I (Ambion) treatment for 30 min. The one-tenth of the produced cDNA was amplified by PCR using Taq DNA polymerase (Invitrogen) and two reporter sequence-specific primers. The PCR products were fluorescently labeled by primer extension with 6-arboxyfluorescein (6-FAM) 5'-labeled reporter sequence-specific primer (2 min at 95 C, 20 s at 68 C and 10 min at 72 C) and these products were digested with 5U of HpaI (New England Biolabs) for 2h at 37 C. The fragments were purified using Qiaquick PCR columns (Qiagen), analyzed on an ABI 3130xL genetic analyzer (Applied Biosystems) with peak positions identified by using a set of X-rhodamine (ROX)-labeled MapMarker1000 molecular weight standards (BioVentures). The raw capillary electrophoresis data was processed using Attagraph software (Attagene).
Turning to `OC(c1ccc(Cl)cc1)(c1ccc(Cl)cc1)C(Cl)(Cl)Cl`, the outcome was inactive.
`CCOC(=O)C(C)OC(=O)c1cc(Oc2ccc(C(F)(F)F)cc2Cl)ccc1[N+](=O)[O-]` (stereo not given): the molecule was classed as inactive.
On to `CCN(CC)c1nc(C)cc(OP(=S)(OC)OC)n1`, for which the AC50 is 50 µM (active).
Take `Cc1cnc(C2=NC(C)(C(C)C)C(=O)N2)c(C(=O)O)c1` (stereo not given): the molecule was called inactive.
`O=C(O)c1c(Cl)ccc2cc(Cl)cnc12`: the outcome was inactive.
Consider `COP(=O)(OC)O/C(C)=C/C(=O)N(C)C`, for which the outcome was inactive.
Take `CC(C)Nc1nc(Cl)nc(NC(C)C)n1`: the call was inactive.
The same measure, in the same setting: the entry for `COC(=O)NS(=O)(=O)c1ccc(N)cc1` is “inactive”.
Same read-out and setting: the entry for `COCc1cnc(C2=NC(C)(C(C)C)C(=O)N2)c(C(=O)O)c1` (stereo not given) is “inactive”.
Take `Cc1nc(N(C)C)nc(OC(=O)N(C)C)c1C`: the molecule was called inactive.
Same read-out and setting: the result for `CS(=O)(=O)c1cc(C(F)(F)F)ccc1C(=O)c1cnoc1C1CC1` reads “inactive”.
With `CN=C=S`, the AC50 is 26.1 µM (active).
For the molecule `Clc1cccc(C(Cl)(Cl)Cl)n1`, the outcome was inactive.
For the molecule `CCCCC(C#N)(Cn1cncn1)c1ccc(Cl)cc1` (stereo not given), the outcome was inactive.
For `CC(C)C1(C)N=C(c2ncccc2C(=O)O)NC1=O` (stereo not given), the call was inactive.
Consider `CC1(C)CCC(=Cc2ccc(Cl)cc2)C1(O)Cn1cncn1` (stereo not given), for which the molecule was classed as inactive.
Still for that read-out and setting: the result for `COc1cc(OC)nc(NC(=O)NS(=O)(=O)c2ncccc2OCC(F)(F)F)n1` reads “inactive”.
As for `COCC(C)N(C(=O)CCl)c1c(C)csc1C` (stereo not given), the call was inactive.
In the case of `Cc1c(COC(=O)[C@@H]2[C@H](/C=C(\Cl)C(F)(F)F)C2(C)C)cccc1-c1ccccc1`, the molecule was called inactive.
For the molecule `O=C(Nc1ccccc1-c1ccc(Cl)cc1)c1cccnc1Cl`, the call was inactive.
Same read-out and setting: the entry for `N#Cc1c(Cl)cccc1Cl` is “inactive”.
`CC(C)=CC1C(C(=O)OCc2coc(Cc3ccccc3)c2)C1(C)C` (stereo not given): the AC50 is 50 µM (active).
For `Cc1ccc(N=CN(C)C=Nc2ccc(C)cc2C)c(C)c1`, the outcome was inactive.
Consider `CC(C)NC(=O)N1CC(=O)N(c2cc(Cl)cc(Cl)c2)C1=O`, for which the molecule was classed as inactive.
Consider `CC(C)N1C(=O)N(c2ccccc2)CSC1=NC(C)(C)C`, for which the call was inactive.
On the same count and under the same terms, the entry for `Nc1c(Cl)c(F)nc(OCC(=O)O)c1Cl` is “inactive”.
As for `CO/N=C(/C1=NOCCO1)c1ccccc1Oc1ncnc(Oc2ccccc2Cl)c1F`, the AC50 was 8.64 µM (active).
For `CCOc1nc(F)cc2nc(S(=O)(=O)Nc3c(Cl)cccc3Cl)nn12`, the call was inactive.
Turning to `COCC(=O)N(c1c(C)cccc1C)C(C)C(=O)OC` (stereo not given), the molecule was called inactive.
On the same count and under the same terms, the result for `CCNC(=O)NC(=O)C(C#N)=NOC` reads “inactive”; that for `Nc1c(Cl)c(Cl)nc(C(=O)O)c1Cl`, “inactive”.
With `COC(=O)N(C(=O)N1CO[C@@]2(C(=O)OC)Cc3cc(Cl)ccc3C2=N1)c1ccc(OC(F)(F)F)cc1`, the AC50 is 2.11 µM (active).
Still for that read-out and setting: the figure for `CCOc1cc(C(C)(C)C)ccc1C1COC(c2c(F)cccc2F)=N1` (stereo not given) is 5.07 µM (active).
Consider `COc1cc(Cl)c(OC)cc1Cl`, for which the call was inactive.
For `C=C(C)CN(CC)c1c([N+](=O)[O-])cc(C(F)(F)F)cc1[N+](=O)[O-]`, the molecule was classed as inactive.
Same read-out and setting: the entry for `CCCCOCN(C(=O)CCl)c1c(CC)cccc1CC` is “inactive”.
As for `O=c1n(Cl)c(=O)n(Cl)c(=O)n1Cl`, the molecule was classed as inactive.
Regarding `CCOP(=O)(OCC)Oc1nc(Cl)c(Cl)cc1Cl`, the molecule was classed as inactive.
Regarding `CCN(CC)C(=O)C(C)Oc1cccc2ccccc12` (stereo not given), the AC50 is 7.47 µM (active).
Turning to `CN/C(=N\[N+](=O)[O-])NCc1cnc(Cl)s1`, the call was inactive.

In general, AC50 refers to the midpoint of the concentration-response curve, whichever way the signal moves.
